Hits are enriched below; roughly 5.2% of the tested compounds scored in any of these assays.
CendR NRP1 mod: alters CendR peptide binding to human NRP-1; FAM-RPARPAR peptide binding to NRP-1, fluorescence polarization; inhibition, % at 25 µM; AID 602438; hit rate 0.85% among 360,000;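 active = inhibition or corrected inhibition above about 18%, plus a signal ratio from 0.5 to 1.5, limit read from the data, passing the limit was not always enough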
M18AAP inhibitor: blocks P. falciparum M18 aspartyl aminopeptidase; inhibition, % at 7.35 µM; AID 1822; recombinant PfM18AAP, H-Glu-NHMec fluorogenic cleavage; hit rate 1.2% among 290,000;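 active = inhibition above the campaign mean inhibition over all tested compounds plus 3 SD, cut at about 28% in these data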
A3A deaminase: inhibitors of human APOBEC3A DNA deaminase | recombinant A3A, FAM/TAMRA ssDNA deamination fluorescence | inhibition, % at 20 µM | hit rate 0.41% among 330,000;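 active = at least 40% inhibition at 20 µM here, with at most 30% in a related deaminase screen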
A3G deaminase: APOBEC3G (human) deaminase inhibition | Q9HC16 | recombinant A3G, ssDNA deamination FAM/TAMRA fluorescence | inhibition, % at 20 µM | hit rate 0.28% among 330,000 | AID 493012;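 active = inhibition of at least 40% at 20 µM, with no more than 30% in the related APOBEC3A deaminase screen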
Target sequence (Q9HC16 whole entry, looked up): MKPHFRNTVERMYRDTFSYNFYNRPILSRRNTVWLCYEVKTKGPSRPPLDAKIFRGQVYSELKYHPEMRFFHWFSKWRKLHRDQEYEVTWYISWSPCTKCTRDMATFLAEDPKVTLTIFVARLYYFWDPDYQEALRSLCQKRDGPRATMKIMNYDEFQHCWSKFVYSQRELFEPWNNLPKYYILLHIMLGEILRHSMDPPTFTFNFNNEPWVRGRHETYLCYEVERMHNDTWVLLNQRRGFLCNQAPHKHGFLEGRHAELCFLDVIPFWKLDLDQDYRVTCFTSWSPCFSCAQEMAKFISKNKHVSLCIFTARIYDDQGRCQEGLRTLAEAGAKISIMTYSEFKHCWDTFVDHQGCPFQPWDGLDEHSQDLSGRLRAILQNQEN
ALR inh: blocks human ALR sulfhydryl oxidase activity. hit rate 3.8% among 290,000. inhibition, % (test concentration not listed). purified ALR, DTT oxidation, H2O2 HRP-luminol luminescence. AID 485317;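 active = mean replicate inhibition above about 79%, with every replicate also reaching it, limit read from the data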
Target sequence (P55789 whole entry, looked up): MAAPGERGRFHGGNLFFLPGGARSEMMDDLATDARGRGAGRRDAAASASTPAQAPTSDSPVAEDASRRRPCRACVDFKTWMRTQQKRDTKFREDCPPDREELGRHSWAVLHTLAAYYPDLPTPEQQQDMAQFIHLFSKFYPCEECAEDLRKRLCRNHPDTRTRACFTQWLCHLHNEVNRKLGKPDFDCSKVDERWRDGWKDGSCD
CR mimetic SO: yeast age-related superoxide inhibition as caloric restriction mimetic. S. cerevisiae aged cells, superoxide DHE fluorescence; hits give low values. superoxide response (% of plate mean), % at 10 µM. hit rate 0.18% among 330,000;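 active = superoxide response under a set limit, about three screen SD below normal, cut at about 65% in these data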;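 also: yeast aged for seven days with compound at 30 °C before DHE staining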
Large screens that a line does not name were inactive.

S=c1[nH]nc(Cc2ccccc2)n1-c1ccccc1	ALR inh 87
Cc1c(C)c2ccc(OCC(=O)Nc3ccc(CN4CCOCC4)cc3)cc2oc1=O	none
CCCCC1CCCOC(C(=O)NCCNCCO)(C(F)(F)F)C1 (stereo not given)	none (no result: M18AAP inhibitor, CR mimetic SO)
O=C(NNC(=O)c1ccc2c(=O)n3c(nc2c1)CCC3)c1ccc(F)cc1	none (no result: M18AAP inhibitor)
Cc1nnc(SCC(=O)Nc2ccc(S(N)(=O)=O)cc2)n(N)c1=O	ALR inh 99 (no result: M18AAP inhibitor)
COCCn1c(-c2cccc([N+](=O)[O-])c2)nc2c1c(=O)[nH]c(=O)n2Cc1ccccc1	ALR inh 99
C=C1C2(C(=O)Nc3nccs3)CCC(C2)C1(C)C (stereo not given)	none
Cc1noc(C)c1C(=O)OC(C)C(=O)Nc1ccc(S(=O)(=O)NC(C)C)cc1 (stereo not given)	none
Cc1cccc(Nc2nc(CC(=O)O)cs2)c1	none
CCn1cnc2sc(C(=O)N(Cc3ccc(N(C)C)cc3)Cc3ccco3)c(C)c2c1=O	none
CC1CC(C)(C)NC(=S)N1CC(=O)NCc1ccc(F)cc1 (stereo not given)	none (no result: ALR inh)
Cc1ccc(C)c(NCC(=O)c2ccc(Cl)cc2)c1	M18AAP inhibitor 28.4
C/C(=N\Nc1ccc([N+](=O)[O-])cc1)c1cccc(N)c1	ALR inh 99.0
Cc1cc(C)c2c(NC(=O)CCl)nn(C)c2n1	none
Nc1cccc(-c2cn3cc(C(F)(F)F)cc(Cl)c3n2)c1	ALR inh 99
CSc1nnc(-c2cc[n+](C)cc2)n1CCO	none
COc1ccc2c3c(cccc13)C(=O)N(O)C2=O	none (no result: A3A deaminase, A3G deaminase, ALR inh)
CC(C)(c1ccc(O)cc1)c1ccc(O)c(C(=O)O)c1	none (no result: M18AAP inhibitor, A3A deaminase, A3G deaminase, ALR inh, CR mimetic SO)
Nc1cc(=O)nc(SCC(=O)N(C2CCCCC2)C2CCCCC2)n1-c1ccccc1	none
C#CCOCCOCCOCCNc1nc(N2CCN(C(=O)CCCCCCCCCCNC(=O)[C@H]([C@@H](C)CC)n3cc(CCCCN=C(N)N)nn3)CC2)nc(N2CCN(C(=O)CCCCCCCCCCNC(=O)[C@H](CO)n3cc(CCCCCN)nn3)CC2)n1	CendR NRP1 mod 28.1 (no result: M18AAP inhibitor)
S=c1[nH]nc(-c2ccco2)n1/N=C/c1ccc(Cl)cc1	M18AAP inhibitor 30.9 (no result: A3A deaminase, A3G deaminase, ALR inh)
CN(Cc1ccccc1)C(=C(Cl)Cl)C(=C1NCCN1)[N+](=O)[O-]	none
Cc1[nH]n(-c2ccccc2)c(=O)c1C(C[N+](=O)[O-])c1ccccc1Cl (stereo not given)	CendR NRP1 mod 31
O=C(CCS(=O)(=O)c1ccccc1)N1CCN(c2ccccc2)CC1	ALR inh 99
COc1ccc(F)cc1-c1cc(NC=O)c2ncc(-c3cccc(C(=O)N(C)C)c3)n2c1	none (no result: M18AAP inhibitor, A3A deaminase, A3G deaminase, ALR inh, CR mimetic SO)
COc1cc(Cc2ccc(N)c(OC)c2)ccc1N	ALR inh 98
Cn1c(=O)c2[nH]c(CCCc3ccc([N+](=O)[O-])cc3)nc2n(C)c1=O	CendR NRP1 mod 30 (no result: M18AAP inhibitor, A3A deaminase, A3G deaminase, ALR inh, CR mimetic SO)
Cc1ccc(-c2nn(C(C)(C)C)c3ncnc(NS(=O)(=O)c4ccc([N+](=O)[O-])cc4)c23)cc1	none
O=C1CCCN1CCc1cccc2ccccc12	CendR NRP1 mod 23 (no result: M18AAP inhibitor, A3A deaminase, A3G deaminase, ALR inh, CR mimetic SO)
COc1cc(/C=C2/C(=N)N3C(=NC2=O)SN=C3S(C)(=O)=O)ccc1OS(=O)(=O)c1ccc(C)cc1	none
O=C1CSC(c2ccccc2)N1c1cccnc1 (stereo not given)	ALR inh 93
O=C(NN=Cc1ccc(O)c(O)c1)c1ccccc1	none (no result: M18AAP inhibitor, A3A deaminase, A3G deaminase, ALR inh, CR mimetic SO)
CC(C)Oc1cccc(C(=O)N/N=C/c2coc3ccccc3c2=O)c1	ALR inh 97.5
COc1c(O)cc2c(c1O)[C@@H]1O[C@H](CO)[C@@H](O)[C@H](O)C1OC2=O (stereo not given in full)	none (no result: M18AAP inhibitor)
COc1ccc(CNC(=O)CCNS(=O)(=O)c2ccc(Cl)cc2)cc1	CendR NRP1 mod 28
COc1ccc(-c2[nH]ncc2CN(C)CCc2c(C)n[nH]c2C)c(F)c1	CendR NRP1 mod 26
CCCCn1nnnc1SCC(=O)c1cc(Cl)ccc1OC	none
CCCCCCc1c(C)nc(-n2[nH]c(C)c(CCO)c2=O)[nH]c1=O	ALR inh 86
CC1=NOC(=O)/C1=C\c1ccc(-c2ccc(Br)cc2)o1	none (no result: A3A deaminase, A3G deaminase, ALR inh, CR mimetic SO)
O=C(Cn1ccc(NC(=O)OCc2ccccc2)nc1=O)NCc1ccc2[nH]ccc2c1	CendR NRP1 mod 24 (no result: M18AAP inhibitor)
CCN(CC)C(=O)CSc1nnc(-c2c[nH]c3ccccc23)o1	CendR NRP1 mod 31.3
O=C(Cn1ccc([N+](=O)[O-])n1)N1CCCCC1	none
Cc1csc(NC(=O)c2cc(-c3ccccc3)nc3ccccc23)n1	CendR NRP1 mod 35
O=C(N/N=C/c1ccco1)c1cc(-c2cccs2)[nH]n1	none
CC(C)=CCN1CCN(Cc2ccc(C)s2)CC1CCO (stereo not given)	none
CN(C)c1ccc(NC(=O)Oc2ccccc2)cc1	ALR inh 97
CSCC[C@H](NC(=O)N1CCn2c1nc1ccccc12)C(=O)NCc1ccco1	ALR inh 96.2
COc1ccc([N+](=O)[O-])c(S(=O)(=O)c2ccccc2)n1	ALR inh 97
O=C(CCc1ccc(CCC(=O)c2cccs2)s1)c1cccs1	ALR inh 92
COc1ccc(-c2cc3ccc(O)cc3oc2=O)cc1OC	ALR inh 99
Cc1cc(-c2cc(-c3ccc(Cl)cc3)on2)nc(NC2CCCC2)n1	none (no result: M18AAP inhibitor)
COc1cccc(-n2c(C)cc(/C=C3/C(=N)N4C(=NC3=O)SN=C4S(C)(=O)=O)c2C)c1	ALR inh 97
CN1C=CC=C/C1=C1/SC(=S)N(Cc2ccccc2)C1=O	ALR inh 99
C[C@H](O)C#Cc1cnc2c(c1)C(=O)N([C@H](C)CO)C[C@@H](C)[C@@H](CN(C)Cc1ccc(-c3ccccc3)cc1)O2	none (no result: M18AAP inhibitor, A3A deaminase, A3G deaminase, ALR inh, CR mimetic SO)
Cc1ccc(NC2CCCN(C(=O)c3ccoc3C)C2)cc1C (stereo not given)	ALR inh 98
CCS(=O)(=O)C1=NSC2=NC(=O)/C(=C\c3ccc(OS(=O)(=O)c4ccccc4)c(OC)c3)C(=N)N21	ALR inh 97
Cc1cccc(CSCC(=O)N2CCN(S(=O)(=O)c3ccccc3C#N)CC2)c1	none (no result: M18AAP inhibitor, A3A deaminase, A3G deaminase, ALR inh, CR mimetic SO)
CCCCN(C(=O)c1cccs1)c1c(N)n(Cc2ccccc2)c(=O)[nH]c1=O	none (no result: M18AAP inhibitor)
Cc1ccc(S(=O)(=O)Cc2ccc(C(=O)N3CCN(Cc4ccccc4)CC3)o2)cc1	ALR inh 94
CC(C)OC(=O)CSc1nc(Cc2ccccc2)nc2ccccc12	ALR inh 86.2
COc1ccccc1N1CCN(C2CCCN(C(=O)CN3CCCCC3=O)C2)CC1 (stereo not given)	CendR NRP1 mod 20
COc1ccc(NS(=O)(=O)c2cc(N)ccc2N2CCCC2)cc1	none (no result: M18AAP inhibitor)
Cc1ccc(-c2nc(C)sc2CC(=O)Nc2nnc(C)s2)cc1	ALR inh 98
Cc1nn(Cc2ccccc2)c(N)c1-c1ccccc1	ALR inh 97
COc1cccc(N2CC(=O)N(c3cccc(OC)c3)CC2=O)c1	none
CC(C)(C)OC(=O)C[C@H]1C/C=C\C[C@@H](CC(=O)N[C@@H](CO)Cc2ccccc2)C(=O)NCCOC1=O	CendR NRP1 mod 35.9 (no result: M18AAP inhibitor)
O=C(CSc1ccccc1)N1CCCC(N2CCN(c3ccccc3)CC2)C1 (stereo not given)	ALR inh 99
c1ccn2cc(C34CC5CC(CC(C5)C3)C4)nc2c1	none
